Laboratory results taken from the supplement of paper PMC12532568.
Where a name gives a salt, the structure may show the parent alone.

tested on: Danio rerio larvae Tg(actc1b:ZsGreen-LC3), 3 dpf; test: LC3 puncta relative area vs vehicle, with NH4Cl (autophagic flux) (log2 fold change); higher = more autophagy; settings: 10 µM; treatment time 16 h; NH4Cl: + 100 mM, 4 h
Procedure: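 Transgenic Tg(actc1b:ZsGreen-map1lc3) zebrafish larvae (2 dpf) were treated for 16 h with Tocris library compounds at 10 µM (n = 12 larvae per compound). Skeletal-muscle LC3 puncta area relative to body area was measured by high-content confocal imaging before and after 4 h of 100 mM NH4Cl (autophagic flux), normalised to vehicle (DMSO), and reported as log2 fold change.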

| Structure (SMILES) | LC3 puncta (log2) |
| --- | --- |
| Cc1onc(O)c1CC(N)C(=O)O (racemic) | 0.2 |
| c1ccc2c(c1)OCC(C1=NCCN1)O2 (stereo not given) [Idazoxan hydrochloride] | 0.662 |
| Oc1ccc2c3c1O[C@H]1c4c(c5ccccc5n4Cc4ccccc4)C[C@@]4(O)C(C2)N(CC2CC2)CC[C@]314 [N-Benzylnaltrindole hydrochloride] | 0.945 |
| c1ccc(CC(c2ccccc2)N2CCCCC2)cc1 (stereo not given) [(?)-1-(1,2-Diphenylethyl)piperidine maleate] | 0.216 |
| Cc1[nH]c2ccc(O)cc2c1CCN [2-Methyl-5-hydroxytryptamine hydrochloride] | 0.337 |
| NCC(CS(=O)(=O)O)c1ccc(Cl)cc1 (stereo not given) [Saclofen] | -0.0138 |
| CCCN[C@@H]1CCc2c(OC)cccc2[C@@H]1C [(+)-AJ 76 hydrochloride] | 0.353 |
| OC1CCCCC1N1CCC(c2ccccc2)CC1 (stereo not given) [(?)-Vesamicol hydrochloride] | 0.751 |
| CCCN(CCC)[C@@H]1CCc2c(OC)cccc2[C@@H]1C [(+)-UH 232 maleate] | 0.738 |
| CC(=O)N1CC[N+](C)(C)CC1 [4-Acetyl-1,1-dimethylpiperazinium iodide] | 0.151 |
| c1ccc2c(c1)[I+]c1ccccc1-2 [Diphenyleneiodonium chloride] | 0.545 |
| c1ccc(CCCCN2CCC(c3ccccc3)CC2)cc1 [4-PPBP maleate] | 0.486 |
| O=C1NCN(c2ccccc2)C12CCN(CC1COc3ccccc3O1)CC2 (stereo not given) [Spiroxatrine] | 0.649 |
| CN1[C@@H]2CC[C@H]1C[C@@H](OC(=O)c1cc(Cl)cc(Cl)c1)C2 | 0.686 |
| COc1ccc(C(=O)N2CCCC2=O)cc1 [Aniracetam] | 0.0699 |
| CC(C)C[C@H]1C(=O)N2CCC[C@H]2[C@]2(O)O[C@](NC(=O)[C@@H]3C=C4c5cccc6[nH]c(Br)c(c56)C[C@H]4N(C)C3)(C(C)C)C(=O)N12 [Bromocriptine mesylate] | 0.623 |
| COc1ccc(CNC(=O)/C=C/c2ccc3[nH]cc(CCN(C)C)c3c2)cc1 | 0.115 |
| O=C(O)/C=C/CO [trans-4-Hydroxycrotonic acid] | 0.0547 |
| CC(N)Cc1cnc[nH]1 (stereo not given) | 0.293 |
| CC(=O)NCCc1c[nH]c2ccccc12 [N-Acetyltryptamine] | 0.0329 |

| Structure (SMILES) | LC3 puncta (log2) |
| --- | --- |
| c1ccc2sc(C3(N4CCCCC4)CCCCC3)cc2c1 [BTCP maleate] | 0.575 |
| O=C1CCCN1CC#CCN1CCCC1 [Oxotremorine sesquifumarate] | 0.192 |
| Clc1cccc(SC2CCNCC2)n1 [Anpirtoline hydrochloride] | 0.148 |
| NC(C(=O)O)c1nn[nH]n1 (racemic) [(RS)-(Tetrazol-5-yl)glycine] | 0.357 |
| CN(C(=O)Cc1ccc(Cl)c(Cl)c1)[C@H](CN1CCCC1)c1ccccc1 [ICI 199,441 hydrochloride] | 0.486 |
| C(=C\c1ccccc1)/CN1CCN(CCOC(c2ccccc2)c2ccccc2)CC1 | 0.791 |
| CCCN(CCC)C1CCc2ccc(O)cc2C1 (stereo not given) [7-Hydroxy-DPAT hydrobromide] | 0.179 |
| c1ccc2nc(N3CCNCC3)ccc2c1 [Quipazine dimaleate] | 0.278 |
| NCCc1c[nH]c2ccc(C(N)=O)cc12 [5-Carboxamidotryptamine maleate] | 0.571 |
| Cc1onc(O)c1C[C@H](N)C(=O)O | 0.29 |
| CN1C(=O)CCS(=O)(=O)C1c1ccc(Cl)cc1 (stereo not given) [Chlormezanone] | 0.287 |
| C=CCN1CC[C@]23c4c5ccc(O)c4O[C@H]2C(=O)CC[C@@]3(O)[C@H]1C5 [Naloxone hydrochloride] | 0.232 |
| O=C(Cc1ccc(Cl)c(Cl)c1)N1CCCCC1CN1CCCC1 (stereo not given) | 0.493 |
| Fc1ccc(C(OCCN2CCN(CCCc3ccccc3)CC2)c2ccc(F)cc2)cc1 | 0.781 |
| O=c1[nH]oc2c1CCNC2 [THIP hydrochloride] | 0.742 |
| C=CCN1C[C@H](C)N([C@H](c2ccc(C(=O)N(CC)CC)cc2)c2cccc(OC)c2)C[C@H]1C | 0.846 |
| O=C(O)Cc1cccnc1C(=O)O [Homoquinolinic acid] | 0.499 |
| c1ccc(CCCN2CCN(CCOC(c3ccccc3)c3ccccc3)CC2)cc1 | 0.346 |
| Oc1ccc2c3c1O[C@H]1c4[nH]c5ccccc5c4C[C@@]4(O)[C@@H](C2)N(CC2CC2)CC[C@]314 [Naltrindole hydrochloride] | 0.551 |
| N[C@@]1(C(=O)O)CC[C@@H](C(=O)O)C1 | 0.292 |
